About 79,000 compounds went through this panel and 15% of them were active in at least one assay; those are over-represented in the sample as a whole. The source made the active and inactive calls. Rule as the data show it: active = growth inhibition above about 70%; inactive = the rest.
Assays:
[1] = NCI Yeast Anticancer Drug Screen. Data for the rad50 strain (AID 155);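 also: 0% = growth of vehicle-only cultures of the same strain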; conditions: S. cerevisiae rad50 strain growth inhibition; at 50.0 µM; hits give high values
How it was run: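 Growth of the mutant yeast was measured after compound exposure and referenced to vehicle-treated cultures.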

[2] = NCI Yeast Anticancer Drug Screen. Data for the mec2-1 strain (AID 157); conditions: S. cerevisiae mec2-1 strain, at 50.0 µM, hits give high values
How it was run: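 Mutant yeast (mec2-1) grown with compound; growth inhibition relative to vehicle control reported.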

[3] = NCI Yeast Anticancer Drug Screen. Data for the sgs1 mgt1 strain (AID 161);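 also: 0% = growth of cultures given vehicle only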; conditions: S. cerevisiae sgs1 mgt1 strain, at 50.0 µM, hits give high values
How it was run: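 Yeast cells carrying a defined DNA-repair defect were exposed to test compounds. Growth inhibition was measured relative to vehicle-treated controls.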

[4] = NCI Yeast Anticancer Drug Screen. Data for the cln2 rad14 strain (AID 165);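 also: 0% = growth equal to vehicle treated cultures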; conditions: S. cerevisiae cln2 rad14 strain, at 50.0 µM, hits give high values
How it was run: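 Readout is yeast growth inhibition versus vehicle-treated controls, using a strain with cln2 and rad14 alterations exposed to compound.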

[5] = NCI Yeast Anticancer Drug Screen. Data for the bub3 strain (AID 167); conditions: S. cerevisiae bub3 mutant strain, at 50.0 µM, hits give high values
How it was run: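 Whole-cell yeast assay. The mutant strain was incubated with compounds, and growth inhibition was determined by comparison with vehicle-treated cells.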

[6] = NCI Yeast Anticancer Drug Screen. Data for the mlh1 rad18 strain (AID 175); conditions: S. cerevisiae mlh1 rad18 strain growth inhibition; at 50.0 µM; hits give high values
How it was run: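 Genetically defined yeast (DNA repair-deficient) exposed to compounds; growth inhibition determined relative to vehicle.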

Measured: growth inhibition

COc1cc(Nc2nc3ccccc3nc2-c2cccs2)cc(OC)c1OC
inactive: [1] 4.8% | [2] 14% | [3] 29.6% | [4] 29.8% | [5] 26.1% | [6] 6%

CC(C)C1SCC(=O)N1c1nncs1 (stereo not given)
inactive: [1] -2.55% | [2] 22.4% | [3] 9.15% | [4] -27.8% | [5] -0.9% | [6] 5%

O=C1c2cccc3cc([N+](=O)[O-])cc(c23)C(=O)N1CC1CCCO1 (stereo not given)
active: [1] 75.3%
inactive: [2] 15.8% | [3] 30.6% | [4] 18.1% | [5] 26.1% | [6] 3.15%

COc1ccc(NC(=O)C/C(C)=C2/C(=O)NN(c3ccccc3)C2=O)cc1
inactive: [1] 33.5% | [2] 15.2% | [3] 39.9% | [4] 4.5% | [5] 19.1% | [6] 41.1%

Cc1cccc(NCc2ccncc2)n1
inactive: [1] 19.2% | [2] 9.2% | [3] 26.8% | [4] 2.15% | [5] 1.85% | [6] 6.75%

CCOC(=O)C(C(=O)OCC)C(C(=O)OCC)(C(=O)OCC)C(C(=O)OCC)C(=O)OCC
inactive: [1] -15.2% | [2] -9.15% | [3] 1.85% | [4] -3.55% | [5] -3.65% | [6] -19.9%

CCC(=O)NC1CCCCC1
inactive: [1] 8.6% | [2] 3.5% | [3] 19.2% | [4] -15.3% | [5] -13.9% | [6] 1.4%

O=C(C(Cl)=C(N1CCOCC1)N1CCOCC1)C(Cl)Cl
inactive: [1] -37.9% | [2] -18.4% | [3] -57.5% | [4] -15.8% | [5] -32.9% | [6] -34.6%

CO[C@@]12CC(=O)/C(=C(O)\C=C\c3ccccc3)C(=O)[C@]1(OC)Cc1ccccc1O2
inactive: [1] 35.1% | [2] 31.9% | [3] 33.6% | [4] 18.6% | [5] 34.2% | [6] 24.6%

Cc1c2occc2cc2c1oc(=O)c1cnccc12
inactive: [1] 0.95% | [2] -0.15% | [3] 1.85% | [4] 21.2% | [5] -4.95% | [6] 14.9%

Cc1cccc(C)c1-n1c(C)nc2[nH]cc(C)c2c1=N
inactive: [1] 6.35% | [2] -6.25% | [3] 4.55% | [4] 5.1% | [5] 17.1% | [6] 8.95%

O=C1NC(=O)c2c1c1cnn(-c3ccccc3)c1n1cccc21
inactive: [1] 15.1% | [2] 4.35% | [3] 25.2% | [4] -67% | [5] 1.2% | [6] 17.7%

C=C1C(=O)C=C2C=C3C(=O)C(C)(C)C[C@]3(O)C12C (stereo not given in full)
inactive: [6] -21.7%
active: [1] 84.3% | [2] 92% | [3] 89% | [4] 82.5% | [5] 86.2%

OCC1OC(OC2CCCCC2)C(O)C(O)C1O (stereo not given)
inactive: [1] -1.45% | [2] 51.5% | [3] 21.9% | [4] -5.05% | [5] 24.6% | [6] 32.8%

Clc1ccccc1/C=N/N=C/c1ccccc1Cl
inactive: [1] 5.65% | [2] -3.95% | [3] -9.05% | [4] -21.9% | [5] 1.7% | [6] 4.9%

CS(=O)(=O)N1COC(=O)[C@@H]1c1ccccc1
inactive: [1] 1.25% | [2] 25.4% | [3] 7% | [4] -3% | [5] 11.2% | [6] 3.05%

O=C1COc2ccccc2OCCOCCOc2ccccc2OC1
inactive: [1] 11.2% | [2] -2.9% | [3] -2.7% | [4] -12.2% | [5] 2.3% | [6] -14.9%

O=Cc1cc(N=Nc2ccc(S(=O)(=O)O)cc2)ccc1O
inactive: [1] 5.8% | [2] -35.5% | [3] -1.45% | [4] 14.9% | [5] -17.6% | [6] 3.6%

CCCn1c(C)nc2c(N)cc(C)cc21
inactive: [1] -5.9% | [2] -2.9% | [3] -6.05% | [4] -44.5% | [5] -1.5% | [6] -0.8%

CC(C)=CC1C[C@H](C2CC=C3C2(C)CCC2[C@@]3(C)C(=O)CC3[C@]2(C)C=CC(=O)[C@]3(C)CO)CO1 (stereo not given in full)
active: [1] 77.8% | [2] 78.9% | [3] 81.8% | [4] 78% | [5] 81.7% | [6] 86.2%

— PubChem BioAssay (NCI)
